# Screening data: PubChem, National Center for Advancing Translational Sciences (NCATS)
# Compounds with a hit are over-represented: about 10% of the library has one in this group of screens.
# HP1b binding inh: HTS for Inhibitors of HP1-beta Chromodomain Interactions with Methylated Histone Tails; AID 540317, 2011; hit rate 0.56% among 390,000; Potency, µM (series often up to 114 µM), hits mostly inhibitors; AlphaScreen HP1-beta / biotin-H3K9me3 peptide binding; note: nearly all actives have a fitted effect of over 70% in size
#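 HP1-beta protein (50 nM final) preincubated 30 min at room temperature with biotinylated H3(1-18)K9me3 peptide (50 nM) in PBS pH 7.4, 0.01% Tween-20, then compound added for 30 min. AlphaScreen streptavidin donor/nickel chelate acceptor beads (10 ug/mL final), 30 min dark, luminescence read.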
# JMJD2A Tudor: qHTS Assay for Inhibitors of JMJD2A-Tudor Domain; Potency, µM (highest dose often 114 µM), actives largely listed as inhibitors; AlphaScreen JMJD2A-Tudor / H3K4me3 peptide binding; AID 504339, 2011; hit rate 4.4% among 390,000; Lysine-specific demethylase 4A (Homo sapiens), O75164; note: nearly all actives have a fitted effect of over 50% in size
# Six1-Eya2 inh: qHTS Assay for Inhibitors of the Six1/Eya2 Interaction | AlphaScreen GST-Six1/His-Eya2 binding, biochemical; hits give low values | AID 651725, 2012 | Homeobox protein SIX1 (Homo sapiens) + Protein phosphatase EYA2 (Homo sapiens), … | hit rate 0.56% among 360,000 | activity change, % (test concentration not listed); in the data active = activity change below about -65%; inconclusive = mostly about -30% to -63%
# Target sequence (O00167 whole entry, looked up): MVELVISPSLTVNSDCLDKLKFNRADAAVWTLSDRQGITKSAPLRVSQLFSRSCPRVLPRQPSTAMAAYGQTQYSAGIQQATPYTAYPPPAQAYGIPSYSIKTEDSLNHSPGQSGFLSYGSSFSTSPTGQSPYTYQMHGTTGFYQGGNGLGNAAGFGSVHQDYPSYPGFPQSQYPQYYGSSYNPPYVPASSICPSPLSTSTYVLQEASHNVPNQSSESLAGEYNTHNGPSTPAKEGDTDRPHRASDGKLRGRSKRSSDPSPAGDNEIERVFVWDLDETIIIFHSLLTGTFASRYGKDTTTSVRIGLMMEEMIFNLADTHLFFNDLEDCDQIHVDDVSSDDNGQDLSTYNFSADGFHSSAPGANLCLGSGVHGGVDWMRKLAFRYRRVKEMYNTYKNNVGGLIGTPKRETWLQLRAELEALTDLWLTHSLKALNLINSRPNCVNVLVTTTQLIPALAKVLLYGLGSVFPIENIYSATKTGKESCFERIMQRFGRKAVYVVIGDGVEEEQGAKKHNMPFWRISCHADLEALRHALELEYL
# Target sequence (Q15475 whole entry, looked up): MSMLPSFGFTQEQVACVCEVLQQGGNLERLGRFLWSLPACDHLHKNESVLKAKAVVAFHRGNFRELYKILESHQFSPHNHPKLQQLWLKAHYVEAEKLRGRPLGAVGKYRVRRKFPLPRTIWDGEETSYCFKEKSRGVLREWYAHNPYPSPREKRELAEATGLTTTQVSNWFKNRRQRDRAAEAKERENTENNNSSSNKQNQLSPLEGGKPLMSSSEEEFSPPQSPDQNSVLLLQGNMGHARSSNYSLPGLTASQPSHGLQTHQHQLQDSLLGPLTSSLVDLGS
#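 Homogeneous AlphaScreen proximity assay pairing GST-Six1 with His-tagged Eya2 (added as 5X mix: 250 nM and 500 nM) in 50 mM Tris pH 8.0, 300 mM NaCl, 1 mM TCEP. Glutathione donor and nickel acceptor beads; 1 h, 37 °C, dark.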
# BAZ2B inh: qHTS Assay for Inhibitors of BAZ2B. Bromodomain adjacent to zinc finger domain protein 2B (Homo sapiens), Q9UIF8. AlphaScreen BAZ2B-H3K14Ac peptide displacement. Potency, µM (top dose mostly 114 µM), usual class: inhibitors. hit rate 4.4% among 360,000. AID 504333, 2011; note: nearly all actives have a fitted effect of over 60% in size
#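 In this displacement format the biotinylated H3(5-23) peptide acetylated at Lys14 serves as ligand at 50 nM, with BAZ2B at 50 nM in PBS pH 7.4 containing 0.01% Tween-20. Donor and acceptor beads are 10 ug/mL final.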
# G9a block: qHTS Assay for Inhibitors of Histone Lysine Methyltransferase G9a; hit rate 8.8% among 350,000; G9a H3K9 monomethylation, AlphaScreen, 2 h; AID 504332, 2011; Histone-lysine N-methyltransferase EHMT2 (Homo sapiens), Q96KQ7; Potency, µM (highest dose often 102 µM), actives largely listed as inhibitors; note: nearly all actives have a fitted effect of over 75% in size
#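 Chemiluminescent proximity detection of H3K9 monomethylation, read after 10 min bead incubation in the dark. Reaction: 20 nM G9a, 500 nM biotin-H3K9 peptide, 20 uM SAM cofactor, 2 h, room temperature, following 15 min enzyme-compound preincubation.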
# CtBP-E1A blk: qHTS Assay for Inhibitors of the CtBP/E1A Interaction. hit rate 0.49% among 340,000. activity change, % (test concentration not listed). AlphaScreen GST-E1A/His-CtBP binding, 1536-well; hits give low values; in the data active = activity change below about -65%; inconclusive = mostly about -30% to -63%
#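 Steps: dispense buffer (Tris pH 8.0, NaCl 300 mM, TCEP 1 mM, BSA, Tween 20); add 5X protein mix (GST-E1A, His-CtBP, 125 nM each); pin 23 nL compound; 2 h at 37 °C, dark; add 5X beads (50 ug/mL); 1 h; read.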
# A number is an active result; 0 = inactive; ? = inconclusive; - = no result shown; [ ] = dose if it differs, or a comment. Unless noted, calls come from the whole dose curve; as a rule, active = well fitted inhibition curve with a large enough effect; inconclusive = small, poorly fitted or top-dose-only effect; inactive = no such curve, though single readings can be large or run the other way.
SMILES,HP1b binding inh,JMJD2A Tudor,Six1-Eya2 inh,BAZ2B inh,G9a block,CtBP-E1A blk
COC(=O)c1ccc(CSc2nc3ccccc3s2)o1,0,0,0,0,0,0
COc1ccc(-n2c(-c3cnccn3)n[nH]c2=S)cc1,0,8.9µM,0,?,5µM,0
COc1ccccc1NC(=O)CSc1nnc(NC(=O)NC2CCCCC2)s1,0,0,-,0,0,-
COc1ccc2[nH]c3c(c2c1)CCN1C(=O)N([C@@H](C)C(=O)NC2CCCCC2C)C(=O)[C@]31C (some centres not stated),0,?,0,?,-,0
CCc1ccc(CNC(=O)C2CCN(S(=O)(=O)N3CCC4(CC3)OCCO4)CC2)cc1,0,0,0,0,0,-
Cc1cc(-c2sccc2C)nc(-n2cccc2)n1,0,0,0,0,0[12.7 µM],0
CC1Cc2cc(/C(O)=C3/C(=O)C(=O)N(CCCn4ccnc4)C3c3cccc([N+](=O)[O-])c3)ccc2O1 (configuration not stated),0,0,0,?,50.1µM,0
CC(=O)NCC(=O)OCC(=O)c1ccccc1,0,0,0,0,0,0
COc1ccc(CN2CCc3ccc(NC(=O)CCc4ccccc4OC)cc3C2)c(O)c1,0,0,0,0,?,0
COc1ccc(-c2nc3oc4cc(OC)ccc4c(=O)c3c(=O)n2Cc2ccco2)cc1,0,0,0,0,25.1µM,0
COc1ccc(C2CC(=O)c3cc(-c4nc(-c5cccc([N+](=O)[O-])c5)cs4)c(=O)n(-c4cccc(C)c4)c3C2)cc1 (configuration not stated),0,0,-,0,16µM,-
Cc1ccc2occ(CC(=O)N(Cc3ccc(N(C)C)cc3)C3CCS(=O)(=O)C3)c2c1 (configuration not stated),0,?,-,44.7µM,10µM,-
O=C(C1=C[C@@H]2[C@H]3C(=O)N(c4ccccc4Cl)C(=O)[C@H]3[C@@H](C(=O)c3ccc(Cl)cc3)N2C=C1)c1ccccc1,-,-,-,0,8.9µM,-
CCCCCN(C(=O)CCC(=O)OCC(=O)c1ccc(C(C)CC)cc1)c1c(N)n(CCCC)c(=O)[nH]c1=O (configuration not stated),0,0,0,0,?,0
CC(=O)C1=C(O)C(=O)N(C)C1c1ccccc1F (configuration not stated),0,0,0,0,?,0
COc1ccc(C(=O)NC(=S)Nc2ccc(Cl)c(C(=O)O)c2)cc1,?,0,0,0,50µM,0
O=C(CN1C(=O)C(c2ccccc2)Oc2cccnc21)NCc1ccccc1F (configuration not stated),0,20µM,0,0,0,0
Cc1cc(C)c[n+](CC(=O)c2ccc(-c3ccccc3)cc2)c1,0,0,0,0,50µM,0
Cc1cccnc1NC(=O)C1CCN(S(=O)(=O)c2ccc3ccccc3c2)CC1,0,0,0,0,?,0
CC(=O)c1ccc(N2CCN(C(=O)C(=O)c3c(C)[nH]c4ccccc34)CC2)cc1,0,0,0,0,0,0
NNC(=O)c1ccc(COc2ccccc2)cc1,0,0,0,0,0,-
N#CC1=C(N)C(C#N)(C#N)[C@H](c2cccnc2)[C@H]2CN(C(=O)OCc3ccccc3)CC=C12,0,0,0,0,50.1µM,-
CC1CCN(S(=O)(=O)c2ccc3c(c2)c(=O)c(C(=O)NCc2cccs2)cn3C)CC1,0,0,0,0,0,0
CCCn1c(=O)n(C)c(=O)c2c(SCC(=O)NCC(c3ccccc3)N(C)C)nc(CC(C)C)nc21 (configuration not stated),0,0,0,0,-,0
Clc1ccccc1OCCSc1nnc(-c2cccs2)o1,0,0,-,0,0,-
SMILES,HP1b binding inh,JMJD2A Tudor,Six1-Eya2 inh,BAZ2B inh,G9a block,CtBP-E1A blk
Cc1nc(C(Cl)(Cl)Cl)nc2[nH]ccc(=O)c12,0,11µM,0,0,0,0
NC(=O)c1ccc(SCC(=O)OCC(=O)N2CCCCC2)c([N+](=O)[O-])c1,0,0,0,0,50.1µM,0
Cc1ccnc2nc(C(=O)Nc3nnc(-c4ccc(Cl)cc4)o3)nn12,0,18µM,0,?,?,0
CCc1cccc(CC)c1NC(=O)CNCc1cccs1,71µM,25µM,0,56µM,35µM,0
CC(C)(C)c1cc(C(c2cccnc2)N2CCN(CCO)CC2)cc(C(C)(C)C)c1O (configuration not stated),?,31.6µM,0,50.1µM,10µM,0
O=[N+]([O-])c1cc([N+](=O)[O-])c2nonc2c1Nc1ccc(O)cc1,?,50µM,0,?,11µM,-
COc1ccc([N+](=O)[O-])cc1NS(=O)(=O)c1cccc(C(=O)O)c1,0,31.6µM,0,0,0,0
COc1ccc(-n2nc(C(=O)NCCc3ccc(OC)c(OC)c3)c3c4ccccc4n(C)c3c2=O)cc1,0,0,-,-,0,-
COc1ccc(CNc2nc(S(=O)(=O)c3ccccc3)c(Cl)s2)cc1OC,0,0,?,?,0,0
CC1(C)CC(N2CCN(c3ccccc3)CC2)=CC(=[N+]2CCCC2)C1,0,?,0,0,45µM,0
O=C(CSc1nnc2scc(-c3ccccc3)n12)Nc1nsc(-c2ccccc2)n1,0,?,0,56.2µM,?,0
Fc1ccc(-n2c(-c3ccc4ccccc4n3)n[nH]c2=S)cc1,0,0,0,0,0,0
O=C(N/N=C/c1ccccc1O)C1CC(=O)N(c2ccc(F)cc2)C1 (configuration not stated),0,0,-70,0,0,?
COC(=O)C(CC(C)C)N1CCC(=O)c2ccccc2S1(=O)=O (configuration not stated),0,0,0,0,?,0
Cc1ccc(CNS(=O)(=O)c2cc3c(cc2Cl)NC(=O)CO3)o1,0,0,-,0,0,-
Cc1ccc(C(=O)CCC(=O)OCC(=O)Nc2nnc(-c3ccccc3)o2)cc1,0,0,0,?,0,0
CC(=O)Nc1cccc(-c2cc(C)c3cc4c(cc3n2)OCO4)c1,0,0,0,0,50µM,0
O=c1c(N2CCN(c3cccc(C(F)(F)F)c3)CC2)csc2ccccc12,0,45µM,-,0,?,-
NC(=O)CC(NC(=O)Cc1ccc(Cl)cc1)c1ccc(NC2CCN(Cc3ccccc3)CC2)c([N+](=O)[O-])c1 (configuration not stated),0,0,0,?,?,0
C/C(=N\Nc1ccc(Cl)cc1)c1ccccn1,0,?,0,?,3.55µM,0
CN(C)S(=O)(=O)c1cccc(NC(=O)c2cc(=O)[nH]c(=O)[nH]2)c1,0,?,0,?,1.1µM,0
CC(=O)N1CCc2cc(Br)cc(S(=O)(=O)CCC(=O)N3CCN(c4ccccc4)CC3)c21,0,0,-,0,0,-
CCCCNc1c([N+](=O)[O-])cc(C(=O)O)cc1[N+](=O)[O-],0,0,0,0,0,0
CCOC(=O)C1CCN(Cc2ccc(N(C)C)cc2)CC1,?,3.5µM,0,45µM,?,0
